The source of these data is PubChem BioAssay (NCATS).

Assay [1] has as its target Alpha-galactosidase A (Homo sapiens) (UniProt P06280). Description: Counterscreen for Glucocerebrosidase Inhibitors: qHTS Assay for Human alpha-Galactosidase at pH 4.5 (AID 992). In outline:
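Concentration-response curves (0.7 nM to 77 uM final) were modeled with the Hill equation to give AC50. Reactions: 2 nM enzyme, 80 uM fluorogenic alpha-galactoside, pH 4.5 citric acid buffer, 20 min, room temperature.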

Assay [2] has as its target alpha-glucosidase (Oryza sativa, rice) (UniProt Q653V4). Description: Counterscreen for Glucocerebrosidase Inhibitors: qHTS Assay for Rice alpha-Glucosidase at pH 5.0 (AID 997). In outline: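 Rice alpha-glucosidase (4 nM final) with 400 uM 4-methylumbelliferyl-alpha-D-glucopyranoside in citrate buffer pH 5.0, 20 min at room temperature, stopped at pH 10; fluorescence 365/440 nm, compounds 0.7 nM–77 uM, AC50 from Hill fits.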
Background: The purpose of a counterscreen is to sort out artefacts and off-target activity.

The target of assay [3] is Alpha-galactosidase (Coffea arabica) (UniProt Q42656). Description: Counterscreen for Glucocerebrosidase Inhibitors: qHTS Assay for Coffee Bean alpha-Galactosidase at pH 5.9 (AID 998). Summed up:
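Compounds were titrated from 0.7 nM to 77 uM against green coffee bean alpha-galactosidase (2 nM) using 80 uM fluorogenic 4-methylumbelliferyl substrate. After 20 min at room temperature, reactions were stopped at pH 10 and read by fluorescence.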

A short description of assay [4]: Validation of Assay for Modulators of Lamin A Splicing (AID 1459; active means well fitted curve in the direction sought with a large enough effect in the signal ratio; the % refers to the signal ratio;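 further: cells exposed to compound for two days before reading; ratio rise marks activators and ratio drop marks inhibitors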). Summed up: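 Dual-reporter HeLa S3 line (lamin A-EGFP minigene, DsRed2) treated with compounds 48 hrs, 0.5% DMSO final. Endpoint: EGFP/DsRed2 total intensity ratio from laser-scanning microplate cytometry.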
The nature of assay [5]: Cell Viability - LYMP2-018 (AID 985).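 Further: compound exposure lasted 24 hr at 37 °C; nearly all actives have a fitted effect of over 50% in size.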 Further: potency means the concentration at half of the fitted maximal effect. Summed up: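 Human lymphoblastoid cells (2500/well) were pre-incubated 5 hr at 37 C, then exposed to compounds for 24 hr at 37 C in complete medium. Viability was read as intracellular ATP by CellTiter-Glo luminescence; AC50 values came from Hill-equation fits.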
A short description of assay [6]: Cell Viability - LYMP2-020 (AID 986). Further: nearly all actives have a fitted effect of over 55% in size. Further: potency means the concentration at half of the fitted maximal effect. In outline: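 Human lymphoblastoid cells, 2500/well, were pre-incubated 5 hr at 37 C, then exposed to compounds for 24 hr at 37 C in complete medium. Intracellular ATP was read by CellTiter-Glo luminescence, and AC50 was derived by Hill fitting of concentration-response data.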
Assay [7] in a line: Cell Viability - LYMP2-022 (AID 987). Further: nearly all actives have a fitted effect of over 55% in size. Further: potency means the concentration at half of the fitted maximal effect. In outline: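 Human lymphoblastoid cells, 2500/well, preincubated 5 hr at 37 C, then exposed to compounds over a concentration range for 24 hr at 37 C in complete medium. Viability read as intracellular ATP by CellTiter-Glo luminescence after 30 min at room temperature; AC50 from Hill fits.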
Assay [8] is described as follows: Cell Viability - LYMP2-024 (AID 988). Further: nearly all actives have a fitted effect of over 60% in size. Further: potency means the concentration at half of the fitted maximal effect. Summed up:
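Human lymphoblastoid cells (2500/well) in complete medium were preincubated 5 hr at 37 C, then exposed to compounds for 24 hr at 37 C. Intracellular ATP was read by CellTiter-Glo luminescence; AC50 from Hill-equation fits of concentration-response data.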

Assay [9] can be described thus: Cell Viability - LYMP1-002 - Assay at 24 hr (AID 993). Further: potency means the concentration at half of the fitted maximal effect. In outline:
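Human lymphoblastoid LYMP1-002 cells, 2500/well in complete medium, were treated with compounds for 24 h at 37 C; intracellular ATP was read by CellTiter-Glo luminescence. AC50 values came from Hill-equation fits of qHTS concentration-response data.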

Assay [10] is described as follows: Cell Viability - LYMP1-002 - Assay at 40 hr (AID 994). Further: nearly all actives have a fitted effect of over 60% in size. Further: potency means the concentration at half of the fitted maximal effect. In outline:
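Human lymphoblastoid cells, 2500/well in complete medium, were preincubated 5 hr at 37 C, then exposed to compounds for 40 hr at 37 C. Intracellular ATP was read by CellTiter-Glo luminescence after 30 min at room temperature; AC50 from Hill-equation fits.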

Molecules are shown by their SMILES. “And” between values parts separate entries of the source, which are not always exact repeats. Equal values may be shown once. Records with an inconclusive call do not appear. A structure can be active in one record and inactive in another. The source made the active and inactive calls. Unless noted, the call rests on the fitted dose curve; in most records, active means well fitted curve in the direction sought with a large enough effect; inconclusive means small, poorly fitted or top-dose-only effect, or another doubt; inactive means no such curve, though single readings can be large; an effect the other way counts as inactive or inconclusive.

Alpha-galactosidase A (Homo sapiens), sequence (P06280 whole entry, looked up): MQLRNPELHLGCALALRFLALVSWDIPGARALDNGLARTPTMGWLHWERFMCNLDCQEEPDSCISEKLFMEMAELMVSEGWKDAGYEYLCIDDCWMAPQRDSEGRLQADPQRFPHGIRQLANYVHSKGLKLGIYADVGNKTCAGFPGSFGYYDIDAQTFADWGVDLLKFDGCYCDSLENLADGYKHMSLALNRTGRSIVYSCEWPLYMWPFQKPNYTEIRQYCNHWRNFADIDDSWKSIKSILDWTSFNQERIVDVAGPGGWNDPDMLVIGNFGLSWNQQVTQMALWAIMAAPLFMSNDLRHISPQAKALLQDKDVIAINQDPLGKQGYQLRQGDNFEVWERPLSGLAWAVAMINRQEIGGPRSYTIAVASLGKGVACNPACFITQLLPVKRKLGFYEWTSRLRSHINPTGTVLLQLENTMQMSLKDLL
Alpha-galactosidase (Coffea arabica), sequence (Q42656 whole entry, looked up): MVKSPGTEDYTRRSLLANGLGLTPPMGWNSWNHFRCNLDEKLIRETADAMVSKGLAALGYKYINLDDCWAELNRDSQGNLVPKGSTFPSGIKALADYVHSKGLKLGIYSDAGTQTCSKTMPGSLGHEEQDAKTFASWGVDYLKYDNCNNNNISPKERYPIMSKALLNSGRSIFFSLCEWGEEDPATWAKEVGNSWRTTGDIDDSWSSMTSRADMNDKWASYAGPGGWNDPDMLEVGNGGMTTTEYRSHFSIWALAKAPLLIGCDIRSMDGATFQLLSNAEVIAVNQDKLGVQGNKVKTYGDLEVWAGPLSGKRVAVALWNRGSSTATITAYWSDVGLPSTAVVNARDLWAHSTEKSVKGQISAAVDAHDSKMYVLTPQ

With `NC(=O)c1cc(N2CC2)c([N+](=O)[O-])cc1[N+](=O)[O-]`, the compound was classed as inactive in [1], in assay [2], in [3] and in [4].

On to `COC(=O)N1CCN(C(=O)Cc2ccc(Cl)c(Cl)c2)C(CN2CCCC2)C1` (centres undefined), for which, in [4], the compound was called inactive.

Turning to `NC(=O)COc1c(F)cc(SCCNS(=O)(=O)c2ccccc2)cc1F`, the compound was classed as inactive in assay [1], in [2], in assay [3] and in assay [4].

Regarding `COc1cc(CC(C)N)c(OC)cc1I` (centres undefined), in assay [4], the call was inactive.

Take `CCCN(CCC)[C@@H]1CCc2cccc(O)c2C1`: the outcome in assay [1], in assay [2], in [3] and in assay [4] was inactive.

Turning to `CN1C2CCC1CC(OC(c1ccccc1)c1ccccc1N)C2` (centres undefined), the compound was called inactive in assay [4].

As for `O=C(O)c1cc[c]([Hg][Cl])cc1`, the outcome in assay [1], in [2] and in assay [4] was inactive.

As to `C[C@H](Cc1ccc2c(c1)OC(C(=O)O)(C(=O)O)O2)NC[C@H](O)c1cccc(Cl)c1`, the result in assay [4] was inactive.

Take `COc1ccc2c(c1OC)C(=O)OC2C1c2cc3c(cc2CCN1C)OCO3` (centres undefined): the Potency entry in [5], in [6], in assay [7], in assay [8], in assay [9] and in [10] was “inactive” each time. For the same compound, the compound was classed as inactive in assay [4].

For the compound `COc1ccc(CNC(=O)/C=C/c2ccc3[nH]cc(CCN(C)C)c3c2)cc1`, in assay [4], the outcome was inactive.

For the compound `CCOC(=O)c1ncn2c1[C@@H]1CCCN1C(=O)c1cc(OC)ccc1-2`, the result in assay [4] was inactive.

In the case of `NC(Cc1cc(O)c(O)cc1O)C(=O)O` (centres undefined), the compound was called inactive in assay [4].

In the case of `CN1CCC(c2c[nH]c3ccc(O)cc23)CC1`, the compound was classed as inactive in assay [1], in [2], in assay [3] and in assay [4].

In the case of `CCCN(CCC)CCc1ccc(O)c(O)c1`, the call in [1], in assay [2], in assay [3] and in assay [4] was inactive.

On to `CN(N=O)c1ccc(O)c(O)c1`, for which the call in [1], in assay [2], in assay [3] and in assay [4] was inactive.

For the compound `N[C@@]1(C(=O)O)CC[C@@H](C(=O)O)C1`, the result in assay [4] was inactive.

With `CCCn1c(C)c(C(=O)c2ccc3ccccc3c2)c2ccccc21`, the result in assay [1], in [2], in assay [3] and in assay [4] was inactive.

`Cc1o[nH]c(=O)c1CC(N)C(=O)O` (centres undefined): the outcome in assay [4] was inactive.

Turning to `CN(N=O)c1cc(O)ccc1O`, the result in assay [1], in [2], in assay [3] and in assay [4] was inactive.

For `COc1ccc2c(c1)[C@@]13CCCC[C@H]1[C@@H](C2)NCC3`, the call in [4] was inactive.

`C[N+]1(C)CCN(c2ccccc2)CC1`: the compound was called inactive in assay [1], in assay [2], in assay [3] and in assay [4].

`CC12NC(Cc3ccccc31)c1ccccc12` (centres undefined): the outcome in [4] was inactive.

Consider `C[C@@H]1O[C@H](C[N+](C)(C)C)CS1`, for which the outcome in assay [1], in assay [2], in [3] and in assay [4] was inactive.

Take `O=C1C=CC(=O)C=C1`: the figures for the Potency in assay [7] and in [8] were 39.8 µM (active) and 31.6 µM (active), respectively. The outcome in assay [1], in [2], in [3] and in assay [4] was inactive. Besides, the Potency entry in assay [9] and in assay [10] was “inactive” each time.

Consider `Nc1ccc(CCN2CCN(c3cccc(C(F)(F)F)c3)CC2)cc1`, for which the call in assay [1], in assay [2], in assay [3] and in [4] was inactive.

As for `C[N+](C)(C)CC#CCOC(=O)Nc1cccc(Cl)c1`, the compound was classed as inactive in assay [1], in [2], in assay [3] and in assay [4].

As to `O=c1c2ccccc2[se]n1-c1ccccc1`, the result in assay [1], in assay [2] and in [4] was inactive.

Take `OC1CCCCC1N1CCC(c2ccccc2)CC1` (centres undefined): the compound was called inactive in [4].

With `N[C@@H](CCl)C(=O)O`, in [4], the outcome was inactive.

For `O=P(O)(O)C(Cl)(Cl)P(=O)(O)O`, the outcome in assay [1], in assay [2], in assay [3] and in assay [4] was inactive.

Regarding `CCCn1c(=O)c2[nH]c(C3CCCC3)nc2n(CCCOC(=O)c2ccc(S(=O)(=O)F)cc2)c1=O`, the compound was called inactive in assay [1], in assay [2], in assay [3] and in assay [4].

Take `C#CCN[C@H](C)Cc1ccccc1`: the compound was called inactive in assay [4].

Consider `C[N+]1(C)CCOC(O)(c2ccc(-c3ccc(C4(O)C[N+](C)(C)CCO4)cc3)cc2)C1` (centres undefined), for which the compound was called inactive in assay [4].

In the case of `Ic1ccccc1CNC1C2CCN(CC2)C1C(c1ccccc1)c1ccccc1` (centres undefined), the call in assay [4] was inactive.

Regarding `CC1OC1P(=O)(O)O` (centres undefined), the result in assay [4] was inactive.

As for `COC1=CC(=O)O[C@@H](/C=C/c2ccccc2)C1`, the Potency result in [5], in assay [6], in assay [7], in assay [8], in [9] and in assay [10] was “inactive” throughout.

Regarding `[Cl-].[Cl-].[Hg+2]`, the Potency in assay [5] was 5.01 µM (active); in assay [6], 3.16 µM (active); in assay [8] it was 0.398 µM (active); in assay [9], 1.26 µM (active); in assay [10], 3.16 µM (active).

As to `ClC(Cl)(Cl)Cl`, the Potency result in assay [5], in assay [6], in assay [7], in assay [8], in assay [9] and in assay [10] was “inactive” in each case.

Turning to `O=C(O)C(Cl)(Cl)Cl`, the Potency result in assay [5], in assay [6], in assay [7], in [8], in assay [9] and in assay [10] was “inactive” throughout.

Take `C=CCN=C=S`: the Potency result in [5], in assay [6], in assay [7], in [8], in assay [9] and in assay [10] was “inactive” each time.

For the compound `c1ccc2c(N3CCNCC3)cccc2c1`, the result in assay [1], in assay [2], in assay [3] and in assay [4] was inactive.

Consider `CC(C)CCON=O`, for which the Potency result in assay [5], in assay [6], in assay [7], in assay [8], in assay [9] and in [10] was “inactive” throughout.

On to `O=C1CCO1`, for which the Potency entry in assay [5], in [6], in assay [7], in [8], in [9] and in assay [10] was “inactive” each time.

As for `COc1ccc2[nH]c3c(c2c1)CCNC3`, the result in [1], in assay [2], in [3] and in [4] was inactive.

As for `S=C=S`, the Potency entry in assay [5], in [6], in assay [7], in assay [8], in assay [9] and in assay [10] was “inactive” in each case.

As for `Cc1[nH]c2ccc(O)cc2c1CCN`, the call in assay [1], in [2], in [3] and in [4] was inactive.

Take `CCCCCl`: the Potency result in assay [5], in [6], in [7], in assay [8], in [9] and in [10] was “inactive” throughout.

Turning to `NNC(=O)c1ccc(O)cc1`, the outcome in assay [1], in [2], in [3] and in assay [4] was inactive.

Regarding `[O]=[Cr](=[O])([OH])[O][Cr](=[O])(=[O])[OH]`, the Potency in assay [5] was 7.94 µM (active) and 12.6 µM (active); in assay [6], 15.8 µM (active) and 10 µM (active); in assay [7], 10 µM (active) and 12.6 µM (active) and 7.94 µM (active); in [8], 12.6 µM (active) and 15.8 µM (active) and 10 µM (active); in assay [10] it was “inactive and 39.8 µM (active)”. In addition, the Potency result in assay [9] is “inactive”.
